# Screening data from PubChem BioAssay.
# TAR Tat displ: HIV-1 TAR-Tat binding disruption; HIV-1 TAR RNA, Tat peptide displacement FRET; stronger effect = higher value; hit rate 0.6% among 100,000; z-score (concentration not given with the values); AID 1259389; active = z-score of 3 or more in at least 2 runs
# CDC25B-CDK2 inh: human CDC25B-CDK2/CyclinA binding inhibition; P30305+P24941; hit rate 0.72% among 94,000; z-score (concentration not given with the values); HTRF CDC25B-CDK2/CyclinA binding, anti-His/anti-Flag; stronger effect = higher value; in the data active = z-score above about 3.2
# Hits are given with their value; . = inactive; / = no result shown. Hits are enriched below; roughly 0.93% of the tested compounds scored in any of these assays.
SMILES,TAR Tat displ,CDC25B-CDK2 inh
Cc1nc2c(c(C)c1CCC(=O)N1CCC(N3CCCCC3)CC1)c(=O)n(C)c(=O)n2C,.,.
O=C1CN(Cc2ccccc2F)S(=O)(=O)c2ccccc2N1Cc1ccc(F)cc1,.,/
O=c1c(NCCc2c[nH]c3ccccc23)nccn1-c1ccc(Br)cc1,.,/
CC(C)Cn1c(=O)[nH]c2c(c1=O)C(C)(C)Cc1ccccc1-2,.,.
COc1ccc(Br)cc1C1CC(=O)N2CN(c3ccccc3)CSC2=C1C#N (configuration not stated),.,7.63
CCOC(=O)C1CCN(c2cc(NCC(=O)O)c3c4c(onc24)-c2ccccc2C3=O)CC1,.,5.89
COc1cc(OC)cc(C(=O)Nc2nc3c(s2)CCc2ccc(OC)cc2-3)c1,.,.
O=C(CN1C(=O)COc2ccc(Cl)cc21)N1CCCCC1,.,.
Cc1c(C(=O)O)sc2ncnc(NCCC(C)C)c12,10.1,/
N#CC1=C2SCN(Cc3cccnc3)CN2C(=O)CC1c1ccc(F)cc1 (configuration not stated),.,.
CCN(CC)CCNc1sc(S(=O)(=O)CC)nc1S(=O)(=O)c1ccc(C)cc1,.,.
CC(=O)Nc1nn2c(-c3ccco3)nnc2s1,.,.
Cc1ccc(C2NC(=O)c3n[nH]c(-c4ccco4)c32)cc1 (configuration not stated),.,.
COc1cc2c(cc1OC)C1(O)C(=O)c3ccc(O)c(C(=O)O)c3OC1CO2 (configuration not stated),.,/
CCCNC(=O)c1cc([N+](=O)[O-])cc2c1-c1ccc([N+](=O)[O-])cc1C2=O,/,16
CN(Cc1ccccc1)C(=O)CSc1nc(-c2ccccc2)nc2cc(=O)[nH]n12,10.3,/
Cc1c([N+](=O)[O-])sc2nc[nH]c(=O)c12,11.4,.
O=C(c1ccc(OCCCc2cnc[nH]2)cc1)C1CC1,/,.
CC(=O)[C@]1(O)Cc2c(O)c3c(c(O)c2[C@@H](O[C@H]2C[C@H](N)[C@H](O)[C@H](C)O2)C1)C(=O)c1ccccc1C3=O,.,.
CN(C(=O)CN(C)S(=O)(=O)c1ccc2[nH]c(=O)ccc2c1)C1CCCCC1,.,/
COc1ccccc1NC(=O)CSc1nnc2ccc3ccccc3n12,.,.
Cc1cccc(Nc2nn3c(=O)c4cc5c(cc4nc3s2)OCO5)c1,13,/
CCc1nn2c(=O)cc(COC(=O)c3ccc(C)cc3)nc2s1,.,/
COc1ccc(N2CSC3=C(C#N)C(c4ccc(OC)cc4OC)CC(=O)N3C2)cc1 (configuration not stated),.,3.39
CC(=O)Oc1cc2c(C(=O)N3CCCC3)c(C)oc2c2ccccc12,.,.
SMILES,TAR Tat displ,CDC25B-CDK2 inh
Cc1c(C(=O)Nc2ccc(F)cc2)sc2nc[nH]c(=O)c12,.,/
O=C1CN(c2ccc(OC(F)(F)F)cc2)C(=O)CN1Cc1ccc2c(c1)OCO2,/,.
Cc1ccc(-c2nc3ccccc3o2)cc1NC(=O)c1sc2ccccc2c1C,/,.
CCCCN(C)CCNS(=O)(=O)c1cc(Br)cc2c1N(C(C)=O)CC2,/,7.4
Cc1cc(=O)cc(C)n1-c1ccc(C(=O)O)cc1,.,.
O=C(O)c1cc(N2C(=O)C3CCCCC3C2=O)ccc1Cl (configuration not stated),.,/
Cc1ccc(C(Nc2ccccn2)c2ccc3cccnc3c2O)cc1 (configuration not stated),/,.
COc1ccc(Br)cc1CNC(=O)Cn1nc(C)n2c(cc3occc32)c1=O,.,11.9
OC(CNCc1cccs1)c1ccccc1 (configuration not stated),/,.
COc1cc(OC)cc(-c2cc(N)n(S(=O)(=O)Cc3ccccc3)n2)c1,.,.
CC(C)(C)c1ccc(C2Nc3cccc4cccc(c34)N2)cc1,7.08,.
COc1ccc(C2CC(=O)N3CN(CCC(C)C)CSC3=C2C#N)cc1OC (configuration not stated),.,4.73
Cc1oc2c(O)c(O)ccc2c(=O)c1-c1ccccc1,/,.
O=C(/C=C/c1ccc(O)c(O)c1)O[C@H](Cc1ccc(O)c(O)c1)C(=O)O,16.6,/
COc1cccc(CC2C(=O)Nc3ccccc32)c1 (configuration not stated),.,.
Cc1ccc(S(=O)(=O)[C@H]2CS(=O)(=O)C[C@@H]2NC(C)C)cc1,.,.
CC(C)(C)c1ccc(C(=O)NCCNC(=O)c2nonc2N)cc1,.,.
Cc1cc(C)n2c(SCc3ccc(Br)cc3)nnc2n1,.,.
O=C1NC(c2ccco2)c2c1n[nH]c2-c1ccco1 (configuration not stated),.,5.3
O=C(Nc1cccc(Cl)c1)Nc1nc2c(s1)CCCCCC2,.,/
CCc1ccc(N2CSC3=C(C#N)C(c4cccs4)CC(=O)N3C2)cc1 (configuration not stated),.,6.2
COc1ccc(-c2noc(CSc3nnc(C)n3-c3ccc(F)cc3)n2)cc1,.,.
O=C1NC(=O)/C(=C/c2ccc(-c3ccc(F)cc3O)o2)S1,/,.
CCc1cc2c(Sc3nnc(N)s3)ncnc2s1,/,.
COc1cc(OC)c(C2Nc3cccc4cccc(c34)N2)c(OC)c1,.,.
SMILES,TAR Tat displ,CDC25B-CDK2 inh
O=C(Nc1ccc2snnc2c1)NC1CC1,.,11
COc1ccccc1-n1cnc2cc(NCc3ccco3)ccc21,.,.
Cc1cc(C)n(-c2nc3c(c(=O)n2CC(=O)N2CCCc4ccccc42)CCC3)n1,.,/
COC(=O)C(N)Cc1ccc(O)c(O)c1 (configuration not stated),.,.
Cc1nn(CCCC(=O)NCCCN2CCOCC2)c(=O)c2cc3occc3n12,.,.
Cc1cccc(-c2nc3nc(C)cc(NCCO)n3n2)c1,.,.
CC1CCC(NC(=O)C2CCN(S(=O)(=O)c3ccc4c(c3)C(C)(C)C(=O)N4C)CC2)CC1 (configuration not stated),.,.
CN(C)c1ccc(CNS(=O)(=O)c2ccc3c(c2)C(C)(C)C(=O)N3C)cc1,.,/
CCOC(=O)c1c(C)oc2ncnc(NCc3cccs3)c12,.,/
c1ccc(C2Nc3cccc4cccc(c34)N2)cc1,10.3,.
COc1cccc(C2CC(=O)N3CN(Cc4ccco4)CSC3=C2C#N)c1 (configuration not stated),.,15.2
O=[N+]([O-])c1ccc(N2CCN(c3ccccc3)CC2)s1,.,/
O=C(O)c1ccc2c3c(ccc(C(=O)O)c13)C(=O)NC2=O,.,.
O=C1NC(=S)N/C1=C/c1ccc(-c2cc(C(=O)O)ccc2Cl)o1,/,3.6
COc1cc2c(cc1OC)C1=C(C#N)CN(CCc3ccccc3)CN1CC2,.,.
O=C1NC(c2cccnc2)c2c1n[nH]c2-c1ccco1 (configuration not stated),.,8.87
